The panel holds about 83,000 compounds, 20% with a hit somewhere; the sample as a whole holds those more often.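 Method: cells in 96-well plates; compound added at one concentration; 48 h incubation; percent growth measured; values under 10 scored active.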 A number with no mark means an inactive call. The source made the active and inactive calls.
System: HL-60(TB) leukemia
Test: NCI-60 one-dose screen, 48 h (100 = growth as untreated, 0 = no growth, -100 = all killed)
Details: 10 µM unless noted

Structure (SMILES) | growth
O=[N+]([O-])c1ccccc1Nc1ccc2ccccc2c1 | 93.5%
CC(=O)/C(=C\c1ccc(Cl)cc1)c1ccccc1 | -16.2% (active)
CC(=O)Nc1ccc(O)c(C)c1 | 104%
Cn1cc(-c2cc3ncnc(Nc4ccc(CC(=O)Nc5cc(C(C)(C)C)nn5C)cc4)c3s2)cn1 | 63.4%
COC(=O)C1=C(C(=O)ON)C2C=CC1(C(Cc1ccccc1)Nc1ccccc1)O2 (stereo unspecified) | 18.9%
CC(=O)O[C@]1(C)CC[C@H]2[C@H](CNCCc3ccc(Cl)cc3)C(=O)O[C@@H]2C2=C(C)C(=O)C[C@H]21 | 89.2%
CCOC(=O)C(=CCC(C)C)C(=O)OCC | 40.5%
CS(=O)(=O)Nc1cc(-c2ccc3ncnc(Nc4ccc5[nH]ncc5c4)c3c2)cnc1Cl | 55.5%
O=C(O)/C=C\C(=O)Nc1ccc2c(c1)Cc1cc(F)ccc1-2 | 100%
COc1ccc(NC(=O)[C@@H]2C[C@H]2c2ccccc2)c(C(N)=O)c1 | 93.9%
O=C(Nc1ccc(N=Cc2ccccc2O)cc1)NC1C=c2ccccc2=CC1 (stereo unspecified) | 79.4%
